# Measurements: PubChem BioAssay (NCI)
# This is part of a sample that, as a whole, favours compounds with a hit. Of some 83,000 tested, about 20% had one in any assay.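 Method: cells in 96-well plates; compound added at one concentration; 48 h incubation; percent growth measured; values under 10 scored active.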 A number with no mark means an inactive call. The source made the active and inactive calls.
# Key:
# Test in all cases: NCI-60 one-dose screen, 48 h (100 = growth as untreated, 0 = no growth, -100 = all killed)
# Conditions in all cases: 10 µM unless noted
# NCI-H23 lung = system: NCI-H23 lung
# NCI-H226 lung = system: NCI-H226 lung
# NCI-H322M lung = system: NCI-H322M lung
# HOP-62 NSCLC = system: HOP-62 NSCLC
# NCI-H460 lung = system: NCI-H460 lung
# HOP-92 NSCLC = system: HOP-92 NSCLC
# NCI-H522 lung = system: NCI-H522 lung
# A549/ATCC NSCLC = system: A549/ATCC NSCLC
# 786-0 renal = system: 786-0 renal
# COLO 205 colon = system: COLO 205 colon
# DU-145 prostate = system: DU-145 prostate
# K-562 leukemia = system: K-562 leukemia
# MALME-3M melanoma = system: MALME-3M melanoma
# MDA-MB-231 breast = system: MDA-MB-231 breast
# RXF 393 renal = system: RXF 393 renal
# SF-268 CNS = system: SF-268 CNS
# SF-295 CNS = system: SF-295 CNS
# SF-539 CNS = system: SF-539 CNS
# UACC-257 melanoma = system: UACC-257 melanoma
# M14 melanoma = system: M14 melanoma
SMILES,growth (NCI-H23 lung),growth (NCI-H226 lung),growth (NCI-H322M lung) [%],growth (HOP-62 NSCLC),growth (NCI-H460 lung),growth (HOP-92 NSCLC),growth (NCI-H522 lung),growth (A549/ATCC NSCLC),growth (786-0 renal),growth (COLO 205 colon),growth (DU-145 prostate),growth (K-562 leukemia),growth (MALME-3M melanoma),growth (MDA-MB-231 breast),growth (RXF 393 renal),growth (SF-268 CNS),growth (SF-295 CNS),growth (SF-539 CNS),growth (UACC-257 melanoma),growth (M14 melanoma)
CN1CCN(Cc2ccc(NC(=O)c3cnc(F)c(C#Cc4cnc(N)c5ncccc45)c3)cc2C(F)(F)F)CC1,28.3%,-14.2% (active),33.7,16.6%,13.1%,-8.06% (active),30%,23.3%,29.5%,-7.96% (active),30.5%,1.55% (active),-43.1% (active),-25.7% (active),-0.985% (active),28.6%,48.2%,9.63% (active),13.5%,-56.4% (active)
C=C(C)c1ccc(/C=N/NC(N)=S)cc1,103%,86.3%,111,77.4%,99.9%,131%,103%,118%,11.4%,120%,97.6%,89%,116%,96.8%,94.6%,109%,76.5%,99.2%,257%,87.2%
Nc1nc(N)c2c(n1)NC(c1sc(Cl)nc1Cl)CC(c1ccccc1)=N2 (stereo unspecified),76.4%,73.6%,101,41.9%,26.8%,48.7%,9.11% (active),43.1%,62%,46.7%,75.1%,17.5%,26.8%,47.8%,43.8%,53.6%,35.2%,35.4%,68.6%,
Cc1ccc2cc3c(NC(=O)c4cccnc4)nn(C)c3nc2c1,90%,85.3%,89.4,101%,98.2%,81.5%,67.1%,95.7%,98.6%,85.5%,100%,85.8%,99.1%,83.8%,89.3%,97.3%,101%,97.1%,99.3%,
Cc1cc(C)c(C#N)c(SCC(=O)c2sc3c(C#N)c(C)cc(C)[n+]3c2[O-])n1,39.4%,46.3%,29,17%,6.25% (active),51.8%,-31.1% (active),19.9%,30.6%,5.03% (active),-6.34% (active),5.26% (active),17.5%,15.2%,-21.5% (active),22.9%,-52.3% (active),-11.3% (active),51.9%,12.2%
CC(OC(=O)Nc1cccc(Cl)c1)C(=O)O (stereo unspecified),97.9%,96.4%,101,86.7%,108%,92.2%,80.9%,99.1%,96%,113%,113%,92.3%,116%,109%,98.4%,99.6%,75.3%,99.1%,91.5%,
NC(=O)c1noc(C(=O)c2ccccc2)c1N,101%,89.8%,104,114%,102%,107%,80.4%,89.1%,97.9%,111%,104%,89.5%,101%,109%,96.2%,98.4%,98.9%,107%,102%,110%
CCCCn1c(C)nc2ccc(Nc3nc(Cl)nc4nc[nH]c34)cc21,75.3%,62.4%,82.5,66.1%,70.9%,-11.2% (active),73.2%,81.4%,55.4%,86.8%,80.3%,69.8%,78.1%,64.8%,62.9%,76%,76.3%,79.9%,92.5%,68.3%
CCCCn1c(C)nc2cc(Nc3nc(Cl)nc4nc[nH]c34)ccc21,77.9%,75%,76.8,66%,84.7%,-1.07% (active),78.9%,85%,76.4%,89.7%,89.6%,90.3%,79.8%,75%,81.9%,92.4%,74.5%,76.3%,100%,86.8%
COc1cc(C2CC(c3cccc(Nc4ccnc5cc(Cl)ccc45)c3)=NN2c2ccccc2)cc(OC)c1OC (stereo unspecified),79.5%,82.1%,87,82.3%,71.1%,33.3%,53.8%,76.2%,88%,92.2%,68.9%,14%,64.3%,77.7%,93.1%,63.2%,31.5%,80.7%,80.1%,
COc1ccc(C2C3CCc4ccccc4C3=NN2C(=O)c2cc(OC)c(OC)c(OC)c2)cc1O (stereo unspecified),98%,89.1%,86.2,92.8%,108%,84.2%,81.8%,102%,106%,113%,111%,52.7%,77.2%,103%,56.8%,105%,91.2%,101%,110%,
COc1ccc2[nH]c(C(=O)OCc3ccc4c(Br)cc(Br)c(O)c4n3)cc2c1,-62.4% (active),-64.7% (active),43.1,7.47% (active),-75.1% (active),-59.8% (active),-68% (active),-10.2% (active),-81.8% (active),-80.2% (active),-94.6% (active),1.4% (active),-79.6% (active),-73.6% (active),-89.2% (active),-70.8% (active),72.3%,-91.9% (active),-72.8% (active),
NS(=O)(=O)c1ccc(N2N=C(c3cccs3)CC2c2ccccc2O)cc1 (stereo unspecified),28.1%,19.2%,25.4,24.4%,-0.156% (active),-8.37% (active),-23.9% (active),7.33% (active),10.8%,-73.7% (active),-45% (active),4.59% (active),47.9%,-19.3% (active),27.1%,7.15% (active),1.4% (active),-23.5% (active),33.2%,
COc1ccc(/C=C(/C(=O)N2CCN(c3ccccc3)CC2)c2cc(OC)c(OC)c(OC)c2)cc1N,39.4%,40.5%,49.8,30.4%,6.98% (active),92.2%,3.2% (active),24%,25.7%,-21.2% (active),15.2%,6.11% (active),66.3%,22.1%,-1.82% (active),46.6%,7.2% (active),-17.4% (active),69.2%,1.47% (active)
Oc1ccc(Nc2ncnc3c2sc2ncccc23)cc1,11.2%,42.6%,47,9.02% (active),9.18% (active),28.5%,33.6%,26.9%,12.5%,36%,17.2%,38.2%,60.6%,64.4%,35.3%,23.7%,15.1%,5.87% (active),36.4%,
COc1ccc2[nH]c(C(=O)OCc3ccc4cccc(O)c4n3)cc2c1,-3.84% (active),-68.1% (active),62.7,35%,7.31% (active),-78.2% (active),-66.9% (active),21.2%,-76.1% (active),-69.1% (active),-91.8% (active),-3.39% (active),-76.2% (active),-70.8% (active),-92.2% (active),-65.6% (active),73.7%,-92.7% (active),-70.7% (active),
